{"source": "PubChem BioAssay", "note": "A number with no mark means an inactive call."}
{"assay": "splicing luciferase reporter signal modulators, primary screen, spliceosome inhibition project, cell-based, HEK293, splice +/- reporter (AID 1101);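 also: HEK293 cells carrying a splicing-competent luciferase reporter gene; test concentration not given here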", "settings": "luminescence, 24 h, higher = more signal, called active from +8 up or from −8 down"}
{"smiles": "COc1cc2c(cc1O)C(c1ccc(CN3CCCC3)cc1)N(Cc1cc3c(cc1Br)OCO3)CC2", "note": "(stereo not drawn)", "z-score": 0.373}
{"smiles": "CCCC[C@@H]1C[C@H]1[C@@H](NC(=O)c1cccs1)c1ccccc1C(F)(F)F", "z-score": -0.701}
{"smiles": "CCOC(=O)C1=C[C@@H](c2ccccc2)N(S(=O)(=O)c2ccc(C)cc2)[C@H]1c1ccc(OC)cc1", "z-score": -0.71}
{"smiles": "C=CCC(OC(C)=O)[C@@H]1[C@@H](N(Cc2ccc(-c3cccc(C(F)(F)F)c3)o2)C(=O)Cc2ccc(OC)cc2)c2cc(OCCCO)ccc2N1C(=O)c1ccc(-c2ccccc2)cc1", "note": "(stereo partly drawn)", "z-score": -1.13}
{"smiles": "C=CC[C@@H](OC(=O)Nc1ccc(SC)cc1)c1ccc(O)c(F)c1", "z-score": -1.79}
{"smiles": "CCCCC=C[C@@H](NC(=O)OCc1ccccc1Cl)c1ccccc1", "z-score": 0.233}
{"smiles": "C=CCC(OC(C)=O)[C@@H]1[C@@H](N(Cc2cccc3ccccc23)C(=O)Cc2ccc(OC)cc2)c2cc(OCCCO)ccc2N1C(=O)c1ccc(-c2ccccc2)cc1", "note": "(stereo partly drawn)", "z-score": -0.279}
{"smiles": "CCCC=C(CCC)[C@@H](NP(=O)(c1ccccc1)c1ccccc1)c1ccc(-c2ccccc2)cc1", "z-score": -2.98}
{"smiles": "COCCCNC(=O)[C@@]1(CCC(=O)OC(C)(C)C)N=C(c2ccc(OCCCO)cc2)O[C@H]1c1ccccc1N=[N+]=[N-]", "z-score": -0.912}
{"smiles": "O=C(Cc1ccccc1)[C@H]1C2C=CCCC(c3ccccc3)=C2CN1Cc1ccccc1", "note": "(stereo partly drawn)", "z-score": -0.445}
{"smiles": "COC(=O)[C@@]1(Cc2ccc(F)cc2)[C@H]2c3cc(C(=O)N4CCCC4)n(Cc4ccc(C)c(F)c4F)c3C[C@H]2CN1C(=O)c1ccccc1", "z-score": -4.09}
{"smiles": "COc1ccc(C#Cc2ccc3c(c2)[C@]2(C(=O)N3)[C@H](C(=O)O)[C@H]3C(=O)O[C@H](c4ccccc4)[C@H](c4ccccc4)N3[C@@H]2c2ccc(O)cc2)cc1", "z-score": -0.264}
{"smiles": "CCC#CCN(Cc1ccccc1Br)[C@H](/C=C/C1CC1)[C@@H](O)Cc1ccccc1", "z-score": -0.739}
{"smiles": "COC(=O)[C@@]1(Cc2ccccc2)[C@H]2c3cc(C(=O)N(C)C)n(Cc4ccc(C)o4)c3C[C@H]2CN1C(=O)c1ccccc1", "z-score": -2.02}
{"smiles": "CC(C)NC(=O)[C@@]1(C)c2ccccc2C(=O)N(Cc2ccc(OC(F)(F)F)cc2)[C@H]1c1ccc(CO)cc1", "z-score": -1.08}
{"smiles": "COc1ccc([Si](C)(C)[C@@H]2[C@@H](CC(=O)N3CCC[C@H]3CO)O[C@]3(C(=O)N(Cc4cccc(N5C(=O)COc6ccccc65)c4)c4ccccc43)[C@H]2C)cc1", "z-score": -1.06}
{"smiles": "CCCC[C@@H](O)C1=C(COC)C[C@H]2C(=O)N(C)C(=O)[C@H]2[C@H]1CO", "z-score": -0.857}
{"smiles": "COc1ccc([Si](C)(C)[C@@H]2[C@@H](CC(=O)N(CCO)Cc3ccccc3)O[C@]3(C(=O)N(Cc4cccc(N5CCCCC5=O)c4)c4ccccc43)[C@H]2C)cc1", "z-score": -0.166}
{"smiles": "COc1ccc(CCNC(=O)[C@@]2(Sc3ccc(C)cc3)CC(=O)N(Cc3ccccc3C(F)(F)F)[C@@H]2c2ccc(CO)cc2I)cc1", "z-score": -1.14}
{"smiles": "[N-]=[N+]=Nc1ccccc1[C@@H]1OC(c2ccc(OCCCO)cc2)=N[C@]1(Cc1ccccc1)C(=O)N1CCCCC1", "z-score": 0.745}
{"smiles": "Cc1ccc(S[C@]2(C(=O)NCc3ccccc3)CC(=O)N(C3CCCCC3)[C@@H]2c2ccc(CO)cc2I)cc1", "z-score": -1.49}
{"smiles": "COc1ccc([Si](C)(C)[C@H]2[C@H](CC(=O)N(CCO)Cc3ccccc3)O[C@@]3(C(=O)N(C)c4c(Br)cc(C)cc43)[C@@H]2C)cc1", "z-score": -1.34}
{"smiles": "[N-]=[N+]=Nc1ccccc1[C@@H]1OC(c2ccc(OCCCO)cc2)=N[C@]1(Cc1ccccc1)C(=O)O", "z-score": -0.689}
{"smiles": "CCCC1(C(=O)OC)C=C2C(=C(C)C(=O)C2C)CN1", "note": "(stereo not drawn)", "z-score": 0.888}
{"smiles": "COCC(=C=CC[C@H](O)c1ccccc1OCCO)C[C@H](O)c1ccccn1", "z-score": 0.0209}
{"smiles": "Oc1ccc2cc[n+](Cc3cc4c(cc3Br)OCO4)cc2c1", "z-score": -0.95}
{"smiles": "CC(C)[Si]1(C(C)C)OCc2cc(C3CC3)nc(-c3ccc(Oc4ccccc4)cc3)c21", "z-score": -0.654}
{"smiles": "[N-]=[N+]=Nc1ccccc1C[C@]1(C(=O)N2CCOCC2)COC(c2ccc(OCCCO)cc2)=N1", "z-score": -0.59}
